TTR transcr act = TTR transcription activators in neuroblastoma reporter cells, primary screen, cell-based, luminescence, SH-SY5Y, TTR promoter Gaussia luciferase. 100% = recombinant luciferase protein wells. activation, % at 16.7 µM. 92,000 tested, 1.3% active. AID 1117267, 2014;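 active = activation above the mean of all tested compounds plus 3 SD, cut at about 9.5% in these data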;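 note: cells exposed to compounds for one day before reading; 0% = median of all test compound wells on the plate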
TTR inh HuH7 = TTR promoter reporter inhibitors in hepatoma cells, counter-screen for TTR transcription activator project, cell-based, luminescence, HuH7 hepatoma. 1,100 tested, 4% active. inhibition, % at 16.7 µM. HuH7 TTR promoter-Gaussia luciferase reporter. AID 1117279, 2014. shares compounds with TTR transcr act;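 active = average inhibition above the solvent-only control wells' mean plus 3 SD, cut at about 15% in these data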;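 note: 0% = cells with DMSO only and 100% = cells with inhibitor control FD; inhibitors lower well luminescence so higher value means more inhibition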
TTR up confirm = TTR transcription activators, retest, confirmation, cell-based, luminescence, SH-SY5Y, triplicate. 1,100 tested, under 10 active. AID 1117280, 2014. SHSY5Y TTR promoter Gaussia luciferase; 100% = purified Lucia enzyme wells, no cells. activation, % at 16.7 µM. shares compounds with TTR transcr act;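 active = mean activation above a set limit taken from the earlier primary screen, cut at about 11% in these data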;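 note: 0% = DMSO-treated cells and 100% = recombinant Lucia luciferase without cells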
Starred values were filed as active, the others as inactive. The sample as a whole holds a higher share of hits than the screen did.

SMILES	TTR transcr act	others
COc1cc(C(=O)N2CCN(C(=O)C3COc4ccccc4O3)CC2)cc(OC)c1OC (stereo not drawn)	0
COc1ccc(CNC(=O)CN2C(=O)COc3ccc(S(=O)(=O)N4CCCC4)cc32)cc1	0
COc1ccc(C2Nc3ccccc3C(=O)N2Cc2ccccc2)cc1COc1ccc(NC(C)=O)cc1 (stereo not drawn)	-3
CCOC(=O)C1=C(c2ccccc2)NC(=O)NC1c1ccc(OC)cc1 (stereo not drawn)	0
CC(C)CNC(=O)COCc1cc(-c2ccc3c(c2)OCO3)on1	12*	TTR inh HuH7=-2;TTR up confirm=1
CCOC(=O)[C@@]12CCCC=C1N(CCc1ccc(Cl)cc1)C(=O)[C@H]2CC(=O)N1CCC(c2ccccc2)CC1	0
N#CN1CCC(NS(=O)(=O)c2ccc(F)cc2)C1 (stereo not drawn)	5
CN1C(=O)C(c2cn(C)c3ccccc23)(c2cn(C)c3ccccc23)c2cc(Br)ccc21	0
CCc1ccc(Nc2nc(C)cc(C)c2C(N)=O)cc1	1
COc1ccc(C(=O)C2CCCN(C(=O)c3ccccc3C(C)=O)C2)cc1F (stereo not drawn)	-1
C[C@H]1[C@@H](OC(=O)NCc2ccccc2)CC[C@@]23CCCN2C(=O)CCC[C@@H]13	-1
CCOc1ccc(NC(=O)C(NC(=O)C2CCC(C)CC2)C(C)C)cc1 (stereo not drawn)	1
CC(NC(=O)C1CCC1)c1ccc2c(c1)OCO2 (stereo not drawn)	-2
O=C(Oc1cc(=O)oc2ccccc12)c1ccccc1	14*	TTR inh HuH7=0;TTR up confirm=0
C[C@H]1CCC[C@H](O)CC(=O)c2c(O)cc(O)cc2CC(=O)O1	-2
COC(=O)C[C@@H]1CC[C@H]2[C@@H](COc3ccc(NC(=O)Nc4ccc(C)cc4)cc3C(=O)N2C)O1	2
COC(=O)[C@@]12CCCCC=C1N(CCc1ccc(Cl)cc1)C(=O)[C@H]2CC(=O)NCC1CCCCC1	4
CCc1cc(=O)oc2cc(OCC(=O)NCCCn3ccnc3)c(Cl)cc12	-1
Cc1cc(C(=O)OCC(=O)N2CCOCC2)c(C)n1-c1ccccc1	0
CC(OC(=O)CN1C(=O)c2ccccc2C1=O)C(=O)NC1CCCCC1 (stereo not drawn)	14*	TTR inh HuH7=-12;TTR up confirm=0
CC(C)C[C@H](NC1(C(=O)NC2CCCCC2)CCCCC1)C(=O)NCC(c1ccccc1)c1ccccc1	2
Cc1ccc(S(=O)(=O)N2CC(O)CC2C(=O)NCc2ccc3c(c2)OCO3)cc1 (stereo not drawn)	15*	TTR inh HuH7=-4;TTR up confirm=-1
C[C@@H]1N[C@H]2N(C1=O)c1ccccc1[C@@]21C[C@@H]2C(=O)N[C@](C)(O1)c1nc3ccccc3c(=O)n12	6
C#CCNC(=O)C[C@H]1C[C@@]2(C(=O)OC)C(=C[C@H](C(C)C)O[C@@H]2C2CC2)N(CCCCCCCC)C1=O	0
O=c1nc(-c2ccccc2)nc(-c2ccccc2)[nH]1	-4
SMILES	TTR transcr act	others
Cc1ccc(C(=O)O)cc1-c1ccc(/C=C2/NC(=O)N(c3ccccc3)C2=O)o1	-1
c1ccc(-c2ccc(CNc3nc(-c4ccccn4)nnc3-c3ccccc3)cc2)cc1	-4
O=C(NNC(=O)c1cc2ccccc2oc1=O)c1ccccc1	0
c1ccc(-c2nnc(CSc3nnc(-c4cccs4)o3)o2)cc1	1
CCCC1CCC2(CC1)CCC2OC(=O)Nc1ccc(F)cc1 (stereo not drawn)	0
COc1ccc2c(c1)Sc1ccc(Cl)cc1N2	-1
COc1ccc(S(=O)(=O)Nc2ccccc2)cc1OC	0
Cc1ccc(N(C(=O)c2snc(C(N)=O)c2N)C(C(=O)NC2CCCC2)c2ccco2)cc1 (stereo not drawn)	-3
C[C@H]1[C@@H](NC(=O)c2ccc(Cl)c(C(F)(F)F)c2)CC[C@@]23CCCN2C(=O)CCC[C@@H]13	1
Cc1ccc(CNC(=O)O[C@H]2CC[C@@]34CCCN3C(=O)CCC[C@H]4[C@H]2C)cc1	-1
COc1ccc(Cn2ccc3ccc(-c4ccc5ccn(Cc6ccc(C#N)cc6)c5c4)cc32)cc1	5
CCCCNC(=O)C[C@H]1C[C@@]2(C(=O)OC)C(=C[C@H](COCc3ccccc3)O[C@@H]2C)N(CCc2ccc(OC)c(OC)c2)C1=O	2
O=S(=O)(N/N=C/c1cccc(OC2CSC2)c1)c1ccccc1	2
CCn1c2ccc(CC(=O)O)cc2c2cc(CC(=O)O)ccc21	0
CC(O)(c1ccc(F)c(F)c1)c1nc(-c2cccc(C(=O)O)c2)cs1 (stereo not drawn)	13*	TTR inh HuH7=-35;TTR up confirm=-1
COc1ccc2nc(NC(=O)CSc3ccccc3)sc2c1	-1
CC(C)Oc1cccc(-c2csc(N3CCC(C(N)=O)CC3)n2)c1	3
COc1ccc(/C=C/C(=O)Nc2ccc(OC)cc2[N+](=O)[O-])cc1	13*	TTR inh HuH7=0;TTR up confirm=2
Cc1ccc2nc(SCCC#N)nc(C)c2c1	-3
COC(=O)c1ccc(Cn2ccc3ccc(-c4ccc5ccn(C(=O)c6cccc(OC)c6)c5c4)cc32)cc1	2
O=[N+]([O-])c1cccc2[nH]c(CNc3nc(N4CCOCC4)nc4c3ncn4-c3ccsc3)nc12	1
CC(C)(O)C(O)COc1c2ccoc2cc2oc(=O)ccc12 (stereo not drawn)	3
COC(CNC(=O)[C@H](Cc1ccccc1)NCC(=O)NC1CCCCC1)OC	0
O=C(O)c1ccc(CSc2nnc(Cc3ccccc3)o2)cc1	13*	TTR inh HuH7=42*;TTR up confirm=-2
O=C(CSc1oc(-c2ccco2)nc1S(=O)(=O)c1ccccc1)NCC1CCCO1 (stereo not drawn)	12*	TTR inh HuH7=-7;TTR up confirm=0
SMILES	TTR transcr act	others
O=C(Cc1ccc(-c2ccccc2)cc1)NCc1ccccc1	-2
CCCCOc1ccc(NC(=O)CN2CCN(CC)CC2)cc1	24*	TTR inh HuH7=-9;TTR up confirm=1
CCOc1cc2[nH]c(=S)n(CCCCC(=O)NCc3ccco3)c(=O)c2cc1OCC	1
CC1=CC(=O)N(c2cccc3c(N4C(=O)C=C(C)C4=O)cccc23)C1=O	2
CC1CCN(C(=O)CSc2nnc(-c3cccs3)o2)CC1	-1
O=S(=O)(c1ccc(SCCOc2ccc(Cl)cc2)nc1)N1CCCC1	21*	TTR inh HuH7=7;TTR up confirm=-1
CC1(c2nnnn2Cc2ccccc2)CCC(=O)N1CCc1c[nH]c2ccccc12 (stereo not drawn)	-1
Cc1ccc(S(=O)(=O)N2c3ccccc3C[C@H]2CC=C(c2ccccc2)c2ccccc2)cc1	1
CCc1nnc(NC(=O)CSc2nnc(-c3ccccc3O)n2CC)s1	22*	TTR inh HuH7=-14;TTR up confirm=1
O=C(CCCc1ccccc1)N1CCN(C2CCCCC2)CC1	1
C=CCC[C@@H](Cc1ccc(F)cc1)C(=O)OC[C@H](Cc1c[nH]c2ccccc12)NC(=O)[C@@H](CC=C)CC(=O)N[C@H](CO)Cc1ccccc1	-4

Compound activity (PubChem)
